# Assay outcomes from PubChem BioAssay.
# HepG2 viability – qHTS for Inhibitors of TGF-b: Cytotox Counterscreen; 410,000 compounds, 0.76% hits; Potency, µM (doses to about 46.1 µM), without a hit: top-dose activity change, negative = cytotoxicity, most hits filed as cytotoxic; HepG2 CAGA-GFP viability, ATP luminescence, 18 h; AID 588856, 2011
#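 CellTiter-Glo luminescence gave cytotoxicity after 18 hours at 37 degrees C. The cells were HepG2 CAGA-GFP in 1% FBS DMEM, stimulated with 500 pg/mL TGF-beta after compound addition. %Activity was normalised to no-cell wells (complete cell-killing) and DMSO (no toxicity), and curves were fitted and classified.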
# ATXN2 expr inh – Primary qHTS for Inhibitors of ATXN expression | HEK-293 ATXN2-luciferase reporter, luminescence, 24 h | Potency, µM (highest dose often 57 µM), for the others: top-dose activity change, negative = inhibition, usual class: inhibitors | 360,000 compounds, 0.72% hits | AID 1745845, 2022; note: % is set by controls: 0 for no effect and ±100 for the full control effect; nearly all actives have a fitted effect of over 55% in size
#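 qHTS (up to 57 uM final) was run with 24 h compound exposure of reporter cells at 37 °C. Each well was multiplexed: SteadyGlo luminescence measured ATXN2-luciferase expression after a fluorogenic Gly-Phe-AFC viability readout (25 uM final).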
# GLP1R ag – qHTS of GLP-1 Receptor Agonists | Glucagon-like peptide 1 receptor (Homo sapiens), P43220 | HEK293 GLP-1R CRE-luciferase, luminescence, 4-6 h; cells express a hypersensitive GLP-1R form | Potency, µM (titrated, usually from 45.6 µM), for the others: at the highest dose activation, actives largely listed as activators | 380,000 compounds, 0.007% hits | AID 624172, 2012; note: % of control where 0% means no effect
# Target sequence (P43220 whole entry, looked up): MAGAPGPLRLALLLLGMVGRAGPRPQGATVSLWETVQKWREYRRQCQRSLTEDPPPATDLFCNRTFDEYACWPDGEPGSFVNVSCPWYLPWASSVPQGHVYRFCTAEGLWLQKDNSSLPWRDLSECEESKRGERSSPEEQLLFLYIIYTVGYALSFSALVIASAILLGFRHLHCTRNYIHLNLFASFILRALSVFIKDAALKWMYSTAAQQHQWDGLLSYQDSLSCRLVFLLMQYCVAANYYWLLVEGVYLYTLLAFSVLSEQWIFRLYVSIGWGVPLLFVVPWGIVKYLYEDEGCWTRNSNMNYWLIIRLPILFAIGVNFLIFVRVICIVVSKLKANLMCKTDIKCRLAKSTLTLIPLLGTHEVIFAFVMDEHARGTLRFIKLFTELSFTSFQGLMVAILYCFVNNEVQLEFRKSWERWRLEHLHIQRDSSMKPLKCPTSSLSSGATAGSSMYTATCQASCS
# GLP-1R inv ag – qHTS of GLP-1 Receptor Inverse Agonists (Inhibition Mode) | HEK293 GLP-1R CRE-luciferase, luminescence, 24 h; GLP-1R form is constitutively active | Glucagon-like peptide 1 receptor (Homo sapiens), P43220 | Potency, µM (doses to about 38.3 µM), without a hit: top-dose activity change, negative = inhibition, actives largely listed as inhibitors | 410,000 compounds, 1.6% hits | AID 624417, 2012; note: % is set by controls: 0 for no effect and ±100 for the full control effect; nearly all actives have a fitted effect of over 55% in size
#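 Inverse agonists were sought by their lowering of basal cAMP reporter luciferase output in HEK293 cells stably carrying constitutively active human GLP-1R, after 24 h compound treatment.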
# TGFb SMAD3 inh – qHTS for Inhibitors of TGF-b | HepG2 CAGA-GFP TGF-b/SMAD3 reporter, GFP fluorescence, 18 h; TGF-beta stimulated, 500 pg/mL final | Potency, µM (top dose mostly 46.1 µM), for inactives: at the top dose activity, negative = inhibition, actives largely listed as inhibitors | 410,000 compounds, 1.2% hits; note: % is set by controls: 0 for no effect and ±100 for the full control effect; nearly all actives have a fitted effect of over 65% in size
#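 Using HEPG2 CAGA-GFP reporter cells at 1000 cells/well, we pinned test compounds, stimulated with recombinant TGF-beta (500 pg/mL final) and measured total well GFP after 18 h.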
# ATXN viability – Viability Counterscreen for Primary qHTS for Inhibitors of ATXN expression; AID 651635, 2014; Potency, µM (top dose mostly 56.7 µM), usual class: cytotoxic; 400,000 compounds, 0.49% hits; S2 cells (HEK-293 line with an ATXN2-luciferase reporter) viability, CellTiter-Fluor protease fluorescence, 24 h; note: nearly all actives have a fitted effect of over 40% in size
# An asterisk follows results filed as active; i = inactive; ? = inconclusive; . = not tested or not shown; ! = not active in a repeat; [ ] = dose if it differs, or a comment. Rows were chosen to be rich in hits. Some 3.7% of all compounds tested hit in one or more screens of this group. Calls come from the whole dose curve; as a rule, active = well fitted curve in the direction sought with a large enough effect; inconclusive = small, poorly fitted or top-dose-only effect, or another doubt; inactive = no such curve, though single readings can be large; an effect the other way counts as inactive or inconclusive. Potency is the fitted concentration of half-maximal effect.
SMILES,HepG2 viability,ATXN2 expr inh,GLP1R ag,GLP-1R inv ag,TGFb SMAD3 inh,ATXN viability
CCOc1ccc(-n2c(=O)c3c(C)c(C)sc3n(CC(=O)N3CCC(C)CC3)c2=O)cc1,0%,2%,.,12%,0%,?
Cc1sc(NC(=O)c2ccco2)c(C(c2ccccc2)N2CCC(C)CC2)c1C (stereo not drawn),-14%,-13%,0%,6.3µM*,?,i
O=C(NCc1cc(C(F)(F)F)ccc1Cl)c1cccc2c1C(=O)c1ccc(N3CCC(N4CCCCC4)CC3)cc1S2(=O)=O,16µM*,25µM*,8%,?,?,?
c1ccc(COc2ncnc3c2ncn3CCCNC2CCN(Cc3ccccc3)CC2)cc1,16µM*,25µM*,-1%,7.1µM*,14µM*,.
COc1cccc(NC(=S)NC(Cc2ccccc2)c2ccccc2)c1 (stereo not drawn),-24%,.,4%,?,22µM*,i
O=C(c1ccc(Br)o1)N(Cc1ccccc1)Cc1ccccc1,-8%,1%,19%,10µM*,?,i
NC(N)=N/N=C/c1ccc(OCc2ccccc2)c(OCc2ccccc2)c1,16µM*,22µM*,8%,?,18µM*,22µM*
COc1ccc(C(=O)O/N=C(\N)Cc2ccc(Cl)c(Cl)c2)cc1OC,-85%,?,-24%,?,?,.
O=C(N/N=C/c1c(O)ccc2ccccc12)c1cccc(C(F)(F)F)c1,-34%,3µM*,6%,?,?,.
COc1cccc(-n2cc(CN(C)Cc3nc(Cc4cccc(F)c4)no3)cn2)c1,-3%,-13%,0%,10µM*,-6%,i
Cc1ccc(OCc2nc(-c3ccc(C(=O)N4CCN(c5cc(Cl)ccc5C)CC4)cc3)oc2C)cc1,11%,-2%,.,?,2%,i
O=C(NCCCN1CCN(c2ccccc2)CC1)c1ccc2nc(Cc3ccccc3)oc2c1,-35%,.,.,?,?,.
COc1cc(/C=N/Nc2ccccc2C(F)(F)F)ccc1O,-14%,.,11%,?,-28%,i
COc1ccccc1C1CN(Cc2cn(C)nc2C)Cc2ccccc2O1 (stereo not drawn),.,.,.,.,.,i
COc1cc(-c2cnc3ccccc3c2)cc2c1OCCN(C(=O)CCC(=O)c1ccc(F)cc1)C2,.,.,.,.,.,i
CCCc1nc(C)c2c(=O)[nH]c(-c3cc(S(=O)(=O)N4CCN(CC)CC4)ccc3OCC)nn12,-45%,19µM*!,-1%,17%,-11%,i
[2H]c1c([2H])c([2H])c(C(=O)c2sc(N3CCCCCC3)nc2-c2ccccc2)c([2H])c1[2H],3%,2%,1%,?,14µM*,i
COc1cc(OC)c2c(-c3ccccc3)cc(=O)oc2c1C(CCN1CCCC1)c1ccc2c(c1)OCO2 (stereo not drawn),-8%,0%,10%,31%,?,?
O=C(Nc1cccc(OC(F)(F)F)c1)C1Cc2c(-c3ccccc3Oc3ccccc3)ccnc2O1 (stereo not drawn),-32%,-24%,4%,13µM*,11µM*,i
CC(=O)c1ccc(N2CCN(C(=O)Nc3ccc(F)cc3F)CC2)cc1,-11%,-3%[11.3 µM],-1%,16%,-20%,i
Cc1ccc(C)c(N2CCN(C(=O)c3cc4c(=O)n(Cc5ccco5)ccc4nc3C)CC2)c1,-39%,.,.,-10%,?,.
CCc1ccc([C@@H]2CC=C(C(=O)O)[C@H](c3ccc(C(C)(C)C)cc3)N2S(=O)(=O)c2ccc(C)cc2)cc1,-103%,?,-5%,13µM*,?,.
CC(=O)c1cc2ccccc2c2ccccc12,-21%,.,.,.,-15%,.
CC1(C(=O)NC2CCCCC2)Cc2ccccc2C(=O)N1Cc1ccc(Cl)cc1 (stereo not drawn),-1%,.,.,13%,.,.
Cc1ccc(Sc2ccc(N3CCCC(C(=O)Nc4ccc(F)c(Cl)c4)C3)nn2)cc1 (stereo not drawn),0%,-3%,-1%,-37%,-20%,?
SMILES,HepG2 viability,ATXN2 expr inh,GLP1R ag,GLP-1R inv ag,TGFb SMAD3 inh,ATXN viability
C[C@@H]1CC=CC=CC=CC=C[C@@H](O[C@@H]2O[C@H](C)[C@@H](O)[C@H](N)[C@H]2O)C[C@@H]2O[C@](O)(C[C@@H](O)C[C@@H]3O[C@@H]3C=CC(=O)O1)C[C@H](O)[C@@H]2C(=O)O,.,13%,.,.,.,.
O=C(N/N=C/c1cc(Br)cc(Cl)c1O)c1ccc2c(c1)OCO2,-64%,13µM*,4%,2.5µM*,?,i
Cc1cc2c(cc1C)CSC(c1c(O)ccc3ccccc13)SC2,-99%,?,1%,13µM*,?,.
OCC(O)CS (stereo not drawn),.,8%,1%,.,.,i
CC1=NN(c2ccccc2)C(=O)/C1=C/C=C/c1ccc(N(C)C)cc1,-2%,.,-1%,-15%,-3%,.
COc1cc(O)oc1C=Nc1ccc(C(=O)O)cc1,14µM*,-31%[11.3 µM],-2%,12%,-3%,i
O=S1(=O)C2CC3OC2(CC3c2ccc(F)cc2)CN1Cc1ccc(Cl)cc1 (stereo not drawn),2%,.,.,.,-12%,.
CCOc1cc(CNCCO)cc(Br)c1OCc1ccc(Cl)cc1Cl,16µM*,20µM*,-44%,?,?,.
CCn1c(SCC(=O)Nc2nc(-c3ccccc3)cs2)nnc1-c1ccccc1,-37%,-3%,-2%,10µM*,?,i
COc1cc2c(NC3CCN(C(C)C)CC3)nc(N3CCCN(C)CC3)nc2cc1OCCOCCN(C)C,-32%,.,.,.,14µM*,.
O=C(Nc1ccc(C(F)(F)F)cc1)C1CCCN(S(=O)(=O)c2cccc3cccnc23)C1 (stereo not drawn),-34%,6%,.,?,11µM*,i
O=C1Nc2cc(C(=O)NCCN3CCCCCC3)ccc2S/C1=C\c1ccccc1,14µM*,.,22%,?,?,?
CC(=O)O[C@H]1CC[C@@]2(C)C(=CCC3C2CC[C@]2(C)C(c4cccnc4)=CCC32)C1 (stereo partly drawn),.,.,-4%,.,.,.
CN(C(=O)/C=C/c1ccccc1)C1CCCCC1,11µM*,36%,9%,?,-11%,i
C/C(CC(=O)Nc1ccc(Cl)c(C(F)(F)F)c1)=N\NC(=O)c1cccc(O)c1,-2%,0%,-8%,?,-5%,i
COC(=O)/C=C/C(=O)Nc1cccc(C(F)(F)F)c1,-47%,?,8%,7.9µM*,0%,?
O=C(O)c1ccc(/C=C(\c2nc3ccccc3[nH]2)c2nc3ccccc3s2)cc1,-2%,-25%,-1%,?,?,i
CCCOc1ccc(C(=O)Nc2cc(-c3nc4ccccc4[nH]3)ccc2C)cc1,-1%,-3%,.,7.1µM*,-7%,?
